The structures appear in SMILES notation. Compounds without any hit were thinned out: in the full panel of roughly 83,000, 20% have a hit.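 48-hour exposure, single concentration, 96-well plates; percent growth endpoint where 0 means no net growth. Active: below 10.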 Calls of active or inactive are those of the source.

In this test the test system is RXF 393 renal. Description: NCI-60 one-dose screen, 48 h (100 = growth as untreated, 0 = no growth, -100 = all killed). The following applies: 10 µM unless noted.
Consider `O=C(Nc1cccc2ccccc12)c1cc2ccccc2cc1O`, for which the growth was 22.7% (inactive).

`COc1cc2c(O)n(CCCN3CCOCC3)c3c4cnc5cccc(c(=O)c3c2cc1OC)c54`: the growth is 30.4% (inactive).

As to `C#CCNC(=O)CC[C@@H](C)[C@H]1CC[C@H]2[C@@H]3CC[C@@H]4CC(=O)CC[C@]4(C)[C@H]3CC[C@]12C`, the growth was -76.1% [100 µM] (active).

For `COc1ccc(NC(=O)Nc2ccc(-c3cccnc3)cc2N2CCC(CO)CC2)cc1`, the growth was 13.1% (inactive).

Take `CC1(C(=O)O)CCC(N)(C(=O)O)C1(C)C` (configuration not stated): the growth was 126% (inactive).

Regarding `COc1ncc(-c2ccc3nccc(C#CCCCCC(=O)NO)c3c2)cc1NS(=O)(=O)c1ccc(F)cc1F`, the growth is -56.6% (active).

Consider `O=C(O)CC1CCCCC1c1ccccc1` (configuration not stated), for which the growth is 106% (inactive).

With `CC(C)=CC/C=C(/C)[C@H]1CC[C@]2(C)[C@@H]1CC[C@@H]1[C@@]3(C)CCC(=O)NC(C)(C)[C@@H]3CC[C@]12C`, the growth is -72.3% [100 µM] (active).

As for `Cc1nc(Cl)c2c(n1)N(C)c1ccc(Cl)cc1C(C)C2` (configuration not stated), the growth was 101% (inactive).

For `Cc1ccc(N)c(O)c1`, the growth is 82.1% (inactive).

Take `Nc1ccc(Cl)c([N+](=O)[O-])c1`: the growth is 109% (inactive).

For the molecule `O=[N+]([O-])c1cccc(N=NNc2cccc([N+](=O)[O-])c2)c1`, the growth was 90.2% (inactive).

For `C=C(C)[C@@H]1CC[C@]2(C)[C@H](CC[C@@H]3[C@@H]([C@@](C)(O)CCC=C(C)C)CC[C@]32C)[C@@]1(C)CCC(=O)N1CCN(C)CC1`, the growth was -93.7% [100 µM] (active).

For the molecule `Cn1cc(-c2noc(C(=O)c3cn(C)c4ncc(Br)cc34)n2)c2ccccc21`, the growth was 104% (inactive).

For the molecule `COc1cc(NCc2ccccc2O)c2ncccc2c1`, the growth was 100% (inactive).

For the molecule `Cc1ccc(C2=C/C(=C/c3ccc(Br)cc3)C(=O)N2CCc2ccc(S(N)(=O)=O)cc2)cc1`, the growth is 90% (inactive).

For `Nc1nc(Nc2ccccc2)c2ncn(Cc3ccc4c(c3)OCO4)c2n1`, the growth is 52.8% (inactive).

For the molecule `O=C(CCCSc1nc(-c2ccccc2)cc(-c2ccccc2)n1)NO`, the growth is -21.7% (active).

Consider `FC(F)(F)c1ccc2c(c1)Sc1ccccc1N2`, for which the growth was 96.6% (inactive).

Take `O=C1NC(=O)C(Cc2ccccc2)(Cc2ccccc2)N1`: the growth was 117% (inactive).

Turning to `C=C(C)[C@@H]1CC[C@]2(C(=O)N3CCN(C)CC3)CC[C@]3(C)[C@H](CC[C@@H]4[C@@]5(C)C/C(=C/c6ccncc6)[C@H](O)C(C)(C)[C@@H]5CC[C@]43C)[C@@H]12`, the growth is -88.5% [100 µM] (active).

Turning to `C[C@@H](NC(=O)[C@@H](CC(=O)N1CCC(N2CCCCC2)CC1)N1C(=O)[C@@H](N2C(=O)OC[C@@H]2c2ccccc2)[C@H]1/C=C/c1cccc(Cl)c1)c1ccccc1`, the growth is 60.5% (inactive).

For the molecule `N#C/C(=C(/O)CCCO)c1nc2ccccc2c(=O)[nH]1`, the growth is 87.5% (inactive).

In the case of `Cn1cc(-c2nnc(-c3cn(C)c4ncc(Br)cc34)s2)c2cc(Br)ccc21`, the growth is 118% (inactive).

Consider `CC1(C)CC[C@]2(C(=O)OC(=O)[C@]34CCC(C)(C)C[C@@H]3C3=CC[C@@H]5[C@@]6(C)CCC(=O)C(C)(C)[C@@H]6CC[C@@]5(C)[C@]3(C)CC4)CC[C@]3(C)C(=CC[C@@H]4[C@@]5(C)CCC(=O)C(C)(C)[C@@H]5CC[C@]43C)[C@H]2C1`, for which the growth was 62.6% [100 µM] (inactive).

In the case of `Cn1cc(-c2noc(-c3cn(C)c4ncc(Br)cc34)n2)c2cc(Cl)ccc21`, the growth is 105% (inactive).

For `CCc1cccc(Cl)c1`, the growth is 114% (inactive).

Regarding `c1cc2ccc3cc2cc1CNCCN1CCNCc2ccc4ccc(cc4c2)CNCCN(CCNC3)CCNCc2ccc3ccc(cc3c2)CNCC1`, the growth was 11.4% (inactive).

As for `COc1ccc(-c2cc(-c3ccccc3)nc(NCCNc3ccnc4cc(Cl)ccc34)n2)cc1`, the growth was -87% (active).

Turning to `O=C(N/N=C\c1cc(Cl)ccc1O)N/N=C/c1cc(Cl)ccc1O`, the growth is 85% (inactive).

On to `O=C1Nc2ccccc2/C1=C/C(=O)c1ccc(N2CCCCC2)cc1`, for which the growth is 77% (inactive).

Regarding `O=c1c2c3c(sc2n2cnnc2n1Cc1ccccc1)CCCC3`, the growth was 101% (inactive).

With `Cn1c(=O)c(C#N)c(-c2ccco2)n2c(S(=O)(=O)Cc3ccccc3)nnc12`, the growth was 91% (inactive).

Turning to `CCCCCn1sc(=O)n(Cc2ccc(CNC(=O)OCc3ccc4cccc(O)c4n3)cc2)c1=O`, the growth was -76.8% (active).

`O=C(N/N=C/c1ccc([N+](=O)[O-])cc1)c1ccc(Br)o1`: the growth is 90.3% (inactive).

On to `C=C(C)[C@@H]1CC[C@]2(COCCC#N)CC[C@]3(C)[C@H](CC[C@@H]4[C@@](C)(CCCNCCC#N)[C@H](C(=C)C)CC[C@]43C)[C@@H]12`, for which the growth is -11.8% [100 µM] (active).

Turning to `C=C(C)[C@@H]1CC[C@]2(C(=O)OC)CC[C@]3(C)[C@H](CC[C@@H]4[C@@]5(C)CC/C(=N\OCCC(=NCCC#N)NOCCC#N)C(C)(C)[C@@H]5CC[C@]43C)[C@@H]12`, the growth is -43.1% [100 µM] (active).

(Values after PubChem BioAssay (NCI).)
